Assay outcomes deposited in PubChem by several laboratories.
Autofluor counter = flagged as autofluorescent in microsphere protease counterscreen; compound autofluorescence counterscreen, microsphere flow cytometry; active compounds read high; fluorescence intensity (concentration not given with the values); 3.1% of 360,000 active; in the data active means fluorescence intensity above about 16000; inconclusive means no clear call, values can overlap the other calls
BoNT A protease = blocks Botulinum neurotoxin A light chain protease | 0.17% of 360,000 active | multiplex microsphere protease substrate cleavage, flow cytometry | inhibition, % at 10 µM | AID 588499; further: plate controls were buffer without enzyme for full effect and enzyme alone for no effect
Anthrax LF inh2 = anthrax lethal factor protease inhibition; 0.12% of 360,000 active; inhibition, % at 10 µM; AID 588501; P15917; multiplex microsphere protease cleavage assay, LF; further: plate controls were buffer without enzyme for full effect and enzyme alone for no effect
DUSP3 inh = DUSP3 (human) phosphatase inhibition. P51452. 0.52% of 290,000 active. recombinant VHR phosphatase, pNPP absorbance. inhibition, % at 13.3 µM; in the data active means inhibition above about 50%
Target sequence (P51452 whole entry, looked up): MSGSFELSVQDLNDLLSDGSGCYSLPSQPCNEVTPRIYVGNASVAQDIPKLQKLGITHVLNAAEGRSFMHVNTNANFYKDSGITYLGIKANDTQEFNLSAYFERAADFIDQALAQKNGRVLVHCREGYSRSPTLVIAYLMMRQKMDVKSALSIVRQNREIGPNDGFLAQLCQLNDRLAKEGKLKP
MazEF act = increases E. coli MazEF RNase cleavage of RNA; 0.32% of 350,000 active; activation, % at 20 µM; P0AE70; FAM/BHQ RNA-DNA oligo cleavage fluorescence, 5 h; in the data active means activation above about 50%
Target sequence (P0AE70 whole entry, looked up): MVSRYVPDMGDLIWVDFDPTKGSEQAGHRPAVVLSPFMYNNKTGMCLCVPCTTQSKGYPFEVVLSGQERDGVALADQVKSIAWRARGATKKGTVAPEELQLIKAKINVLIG
BoNT-F LC inh = BoNT F light chain protease inhibition. Multiplex microsphere protease cleavage assay, flow cytometry. inhibition, % at 10 µM. 0.22% of 360,000 active. AID 588497; in the data active means inhibition above about 35%, passing the limit was not always enough; inconclusive means no clear call, values can overlap the other calls; further: plate controls were buffer without enzyme for full effect and enzyme alone for no effect
Active calls of the source: *; ? = inconclusive; . = not tested or not shown. Only some compounds are listed: those with a hit (about 4% of all), similar ones and a draw of the others. Unless noted, no stated cut-off is given here; in the data, active means inhibition above about 30%; inconclusive means no clear call, values can overlap the other calls; inactive means below that.

SMILES	Autofluor counter	BoNT A protease	Anthrax LF inh2	DUSP3 inh	MazEF act	BoNT-F LC inh
CCOc1ccc(NC(=O)N2CCN(S(C)(=O)=O)CC2)cc1	3272	-0.8	-9.4	44.5	-12.2	-4.6
COc1ccc(NC(=O)Nc2ccc(Br)cn2)cc1OC	17621*	-3.8	-2.8	34.7	3.4	-12.6
COC(=O)c1cc(OC)c(OC)cc1NC(=O)Nc1ccccc1OC	23051*	0.7	-2.5	17.2	8.0	-1.3
CCOc1ccc(NC(=O)CSc2nnc(C3CC3)n2C)cc1	4603	0.3	6.5	0.8	-4.4	3.8
CN1C(=O)NC(c2ccccc2)C2=C1CN(c1cccc(C(F)(F)F)c1)C2=O (centres undefined)	3099	0.8	3.3	-4.0	1.3	2.2
COc1ccccc1NS(=O)(=O)c1cc(NC(=O)c2sccc2C)ccc1N1CCOCC1	3548	-1.3	0.4	-4.7	-3.5	-2.7
COC(=O)c1cc(NC(=O)CSc2ncn[nH]2)ccc1Cl	5975	-0.3	-1.0	8.5	1.0	-2.6
CCOc1ccccc1NC(=O)Cn1c(=O)n(CCC(=O)NC2CCCC2)c(=O)c2ccccc21	2562	0.7	4.3	24.4	.	0.0
COC(=O)c1sc(NC(=O)c2c(C)noc2C)nc1C	.	.	.	17.9	3.8	.
Cn1c(O)c(C=NCCCCCC(=O)O)c(=O)n(C)c1=O	4938	-0.6	-0.5	.	2.5	-0.9
CC(=O)c1nnn(-c2nc(N3CCCC3)nc(N(c3ccccc3)c3ccccc3)n2)c1C	23099*	-2.4	-1.8	-9.5	-1.6	-6.4
C=CCn1c(C)cc(C)c(C#N)c1=O	22789*	0.1	-4.9	8.2	5.6	1.3
CCCS(=O)(=O)c1c(S(=O)(=O)CCC)c2c(N)cccn2c1C(=O)c1ccccc1	16615*	?	-1.8	-9.8	-0.3	-1.2
COc1cc(NC(=O)c2ccco2)ccc1NC(=O)C(C)C	21437*	?	-2.7	3.7	3.1	-6.8
O=C(O)c1ccc2c(=O)n(Cc3ccccc3)c(SCc3ccc([N+](=O)[O-])cc3)nc2c1	3759	-0.8	3.9	-16.2	-4.9	-5.4
c1ccc2c(c1)oc1c(NCC3CCCO3)ncnc12 (centres undefined)	23180*	0.1	0.5	41.4	2.5	2.4
Cc1ccc(CN=c2c([N+](=O)[O-])nn(-c3cccc(C)c3)n2O)cc1	4540	-0.8	1.1	16.6	-0.7	-2.4
CCOc1cc(NC(=S)Nc2cccc(OC)c2)c(OCC)cc1NC(=O)C(C)C	23255*	?	-5.6	12.8	2.0	-3.2
O=C1c2ccccc2C(=O)c2c(NCc3cccnc3)cccc21	8961	6.1	-9.1	10.6	-24.8	-0.1
Cc1cccc[n+]1C1C(c2ccc([N+](=O)[O-])cc2)C(C#N)=C(C(=C=[N-])C#N)NC1(O)C1CC1 (centres undefined)	4009	-0.3	-1.1	8.6	29.4	-4.4
Cc1[nH]c2ccccc2c1CCN	7710	-1.5	-12.1	.	8.6	-22.1
CCc1cc2c(=O)c(-c3nc4ccccc4n3C)c(COCC(=O)O)oc2cc1OC(=O)C(C)(C)C	17668*	-3.8	0.0	27.7	-2.2	-5.8
COc1ccccc1Nc1n[nH]c(=S)s1	3835	-0.4	-2.2	51.2*	-4.1	-2.9
COc1ccc(-n2c(=O)c3ccccc3n(CC(=O)NC3CCCC3)c2=O)c(OC)c1	21567*	4.0	-0.9	-2.4	2.1	2.7
COc1cc(OC)cc(C(=O)NC(=S)NCc2ccco2)c1	16948*	?	-5.9	10.4	-17.0	-2.6
SMILES	Autofluor counter	BoNT A protease	Anthrax LF inh2	DUSP3 inh	MazEF act	BoNT-F LC inh
COc1ccc(Cl)cc1NC(=O)N1CCN(C2CCCCC2)CC1	20816*	?	-1.8	1.2	-5.5	-3.0
Cc1nnc(SCCc2ccccc2)[nH]c1=O	19226*	?	0.5	23.4	-4.0	8.1
CCc1nnc(NC(=O)c2ccc(COc3ccccc3)o2)s1	17254*	-3.0	-3.7	24.4	3.5	-3.3
CCOC(=O)c1sc(=NC(=O)/C=C/c2ccccc2)n(C)c1C	4228	-0.2	-4.2	16.9	-0.2	1.6
COCCn1c(C)cc(C(=O)COC(=O)CCc2ccc(S(=O)(=O)N3CCOCC3)cc2)c1C	22125*	?	-3.2	0.2	-1.6	-1.8
Cc1ccc(CCC(=O)Nc2nccs2)o1	10135	0.9	2.1	-0.8	-0.5	-1.7
Cc1cc(/C=C2\Sc3ccccc3N2C)cc(C)[n+]1CC1CCCO1 (centres undefined)	5172	42.5*	14.9	17.5	-40.6	0.8
CCOC(=O)c1c(C)c(C(=O)N(C)C2CCCCC2)c(C)n1C	11136	-0.7	-1.5	-3.4	3.8	4.4
